HRas wt GTP: changes GTP binding to wildtype human HRas; AID 759; GTP binding activity, % at 10 µM; hit rate 0.14% among 190,000; GST-Ras wt beads, Bodipy-FL-GTP binding, flow cytometry; actives lie on both sides; P01112;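 active means GTP binding activity at least 20% away from the 100% baseline, either lowered as inhibitor or raised as activator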
Target sequence (P01112 whole entry, looked up): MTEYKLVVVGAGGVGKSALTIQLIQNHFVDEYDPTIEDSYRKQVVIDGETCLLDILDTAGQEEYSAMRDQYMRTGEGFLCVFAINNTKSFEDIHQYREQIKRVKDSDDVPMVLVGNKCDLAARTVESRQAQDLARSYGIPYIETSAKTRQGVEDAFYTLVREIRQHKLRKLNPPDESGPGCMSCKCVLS
Rab2 wt GTP: changes GTP binding to wildtype dog Rab2A, up or down. P61105. GST-Rab2 wt beads, Bodipy-GTP binding, flow cytometry. GTP binding activity, % at 10 µM. hit rate 0.19% among 190,000. AID 760;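 active means GTP binding activity at least 20 points away from 100%, either lowered or raised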
Rab7 wt GTP bind: modulators of GTP binding to dog Rab7 wildtype GTPase; GST-Rab7 beads, fluorescent GTP binding, flow cytometry; actives lie on both sides; untreated = 100%, excess cold GTP = 0%; GTP binding activity (percent of control), % at 10 µM; hit rate 0.055% among 190,000;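 active means fluorescent GTP binding to Rab7 beads changed by at least 20 points from the 100% baseline, either direction, mostly lower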;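 further: median green fluorescence of bound Bodipy-FL-GTP per Rab7 bead population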
Rac1 wt modul: alters GTP binding to wildtype human Rac1; P63000; GST-Rac1 beads, fluorescent GTP binding, flow cytometry; actives lie on both sides; 0 = cold GTP competed, 100 = untreated; GTP binding activity (% of control), % at 10 µM; hit rate 0.27% among 190,000; AID 757;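 active means GTP binding activity at least 20 points away from the 100% control level, either lower or higher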
Cdc42 wt GTP: human Cdc42 wildtype GTP binding change, either direction; P60953; GST-Cdc42 beads, Bodipy-GTP binding, flow cytometry; actives lie on both sides; percent activity (GTP binding), % at 10 µM; hit rate 0.2% among 190,000; AID 761;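 active means percent activity GTP binding at least 20 points away from the 100% baseline, either down as inhibitor or up as activator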;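 further: median bead fluorescence of bound Bodipy-FL-GTP at 100 nM; below 100% means less GTP binding so inhibitor and above means activator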
Target sequence (P60953 whole entry, looked up): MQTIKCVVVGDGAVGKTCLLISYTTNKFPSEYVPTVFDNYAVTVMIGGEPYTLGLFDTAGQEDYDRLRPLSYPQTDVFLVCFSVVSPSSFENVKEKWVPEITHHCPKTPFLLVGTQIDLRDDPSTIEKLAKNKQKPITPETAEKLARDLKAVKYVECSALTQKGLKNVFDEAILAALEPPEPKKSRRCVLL
Rac1 mut GTP: human Rac1 activated mutant GTP binding change. P63000. GST-Rac1 activated beads, fluorescent GTP binding, flow cytometry; actives lie on both sides; 100% means binding = to untreated wells. percent activity (GTP binding), % at 10 µM. hit rate 0.11% among 190,000. AID 764;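 active means GTP binding at least 20 percentage points away from the 100% baseline, in either direction, so actives lie on both sides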
Numbers stand for hits; . = inactive; [ ] = remark or other dose. Only some compounds are listed: those with a hit (about 0.4% of all), similar ones and a draw of the others.

SMILES	HRas wt GTP	Rab2 wt GTP	Rab7 wt GTP bind	Rac1 wt modul	Cdc42 wt GTP	Rac1 mut GTP
CCC(/C=C1\Sc2ccc(OC)cc2N1CCO)=C\c1sc2ccc(OC)cc2[n+]1CCO	78	.	.	.	.	.
O=Cc1ccc(Sc2ncccn2)o1	.	.	.	.	.	.
O=c1cc(N2CCc3ccccc3C2)[nH]c(=O)n1-c1ccc(Cl)cc1	.	.	.	121[activator]	.	.
O=c1[nH]c(N/N=C\c2ccc(F)cc2)nc2ccccc12	.	.	.	.	.	.
COc1ccc(CCNC(=O)CCCCCNc2nc(=S)[nH]c3ccccc23)cc1OC	.	.	.	.	.	.
COc1cc2c(cc1NCc1ccccn1)oc1ccccc12	.	.	.	.	.	.
Oc1ccc(C2=Nn3c(nnc3-c3ccco3)SC2)cc1O	47	47	70	51	49	65
CCCCCOC(=O)NC1CCS(=O)(=O)C1 (stereo not drawn)	.	.	.	.	.	.
N#C/C(=C(/O)COc1ccc(Br)cc1)c1nnc2n1CCCCC2	.	77	.	78	76	75
Cc1cc(C)nc(Nc2nc(=O)c3ccccc3s2)n1	.	.	.	165[activator]	135[activator]	.
Cc1nnc2n(c1=O)N=C(c1ccc(Cl)cc1)CS2	.	.	.	.	.	.
Cc1cc(Cl)ccc1OCC(=O)OCC(=O)Nc1ccc(F)c([N+](=O)[O-])c1	74	64	.	.	77	.
Cc1cc(-c2nnc3n2N=C(c2ccc(-c4ccccc4)cc2)CS3)n[nH]1	78	79	.	75	76	.
CC(=O)Nc1ccnc(-c2cccnc2)n1	.	.	.	.	.	.
Cn1nnnc1SCc1ccc(C(=O)Nc2nccs2)cc1	73	72	.	71	75	.
CCOc1ccc(NC(=S)N(CC)Cc2ccccc2)cc1	.	.	.	.	.	.
CCS(=O)(=O)N1CCN(CC(=O)NC2CCCCC2)CC1	.	.	.	.	.	.
Cc1ccc(SCC(=O)Nc2ccc(N3CCOCC3)cc2)c(C)c1	.	.	.	.	.	.
NS(=O)(=O)c1ccc(Nc2nc3ccccc3nc2NS(=O)(=O)c2cccc([N+](=O)[O-])c2)cc1	.	.	.	.	.	.
Cc1c(NS(=O)(=O)c2ccc3c(c2)Cc2ccccc2-3)c(=O)n(-c2ccccc2)n1C	.	.	.	.	78	76
CC1Cc2ccccc2N1S(=O)(=O)c1cccc(C(=O)NCCCO)c1 (stereo not drawn)	.	.	.	123[activator]	.	.
COc1ccc(/C=C/C(=O)N2CCN(C)CC2)cc1S(=O)(=O)N1CCCCC1	.	.	.	.	.	.
Cc1ccc(C)c(CSc2ncccc2C(=O)O)c1	.	.	.	144[activator]	132[activator]	126[activator]
Cc1nc2nc(SCC(=O)O)nn2c(C)c1Cc1c(F)cccc1Cl	78	73	.	78	72	70
COc1ccc(C)cc1NC(=O)COC(C)=O	.	.	.	137.0[activator]	120.0[activator]	.
SMILES	HRas wt GTP	Rab2 wt GTP	Rab7 wt GTP bind	Rac1 wt modul	Cdc42 wt GTP	Rac1 mut GTP
CC1(C)Cc2c(sc(NC(=O)c3ccc(Br)o3)c2C#N)CO1	.	.	.	167[activator]	148[activator]	.
COc1ccc(-c2nnc3n2N=C(C)CS3)cc1OC	.	.	.	.	.	.
COCCCNCC(O)COc1ccccc1F (stereo not drawn)	.	.	.	.	.	.
Cn1c(=O)c2c(ncn2CC(O)CNc2cccc(Cl)c2)n(C)c1=O (stereo not drawn)	.	.	.	124[activator]	.	.
Cc1cccn2cc(-c3ccc(Cl)cc3)nc12	.	.	.	.	.	.
CS(=O)(=O)N1CCN(C(=O)C2c3ccccc3Oc3ccccc32)CC1	.	.	.	121.0[activator]	.	.
O=C(O)c1cccc(Oc2ccc([N+](=O)[O-])cc2)c1	.	121[activator]	.	141[activator]	127[activator]	120[activator]
COc1ccc(Nc2nc(-c3c(C)nc4ncccn34)cs2)cc1	77	76	.	65	76	.
Cc1cc(C(=O)OCC(=O)NCc2ccco2)c(C)o1	.	.	.	.	.	.
COc1ccccc1-n1ccnc1SCC(=O)NCc1ccco1	.	.	.	.	.	.
COc1ccc(N/C=C/c2nc(SC)nnc2C)cc1	69	66	.	64	67	.
Cc1cc2nccc(-c3ccc(Cl)c([N+](=O)[O-])c3)n2n1	.	.	.	.	.	.
CCSc1nnc(NC(=O)[C@@H](NC(=O)c2ccc(C(C)(C)C)cc2)C(C)C)s1	.	.	.	.	.	.
Cc1nc2nc(SCC(=O)O)nn2c(C)c1Cc1ccccc1Cl	.	78	.	.	.	.
c1ccc2oc(-c3csc(N4CCOCC4)n3)cc2c1	.	.	.	.	.	.
O=C(CSc1ccc2ccccc2c1)Nc1ncccn1	.	.	.	.	.	.
CCCCOC(=O)CSC(=S)N(C)Cc1cccs1	.	.	.	.	.	.
Cc1ccc(Sc2ncccc2C(=O)O)c(C)c1	123[activator]	124[activator]	.	135[activator]	126[activator]	127[activator]
COc1cc2c(cc1OC)-c1cc(N3CCCCCC3)nc(=O)n1CC2	.	.	.	.	.	.
COc1ccc(C(=O)C2CCCN(Cc3ccc4nonc4c3)C2)c(OC)c1 (stereo not drawn)	.	.	.	.	.	.
CCOc1cc(/C=N/Nc2nncc(-c3ccccc3)n2)ccc1O	.	.	.	74	.	.
Cc1nc2ncccn2c1-c1csc(Nc2ccccc2)n1	59	62	.	60	67	.
Cc1nc2sccn2c1-c1nc(-c2cc3ccccc3o2)cs1	.	77	.	79	.	.
O=C(Nc1nc2ccccc2[nH]1)c1ccc(F)cc1	.	.	.	.	.	.
CCO[C@H]1OC(C(=O)N2CCN(C)CC2)=C[C@@H](c2ccc(Br)cc2)[C@@H]1CCCO	.	.	.	.	.	.
COc1cc2c(-c3ccc(O)cc3)nc3c(c(C)nn3-c3ccccc3)c2cc1OC	.	.	.	.	.	.
O=[N+]([O-])c1ccccc1/C=C/C=N/n1c(-c2ccco2)n[nH]c1=S	.	.	.	77	76	75
O=[N+]([O-])c1ccc(/C=N/N=C/c2ccc([N+](=O)[O-])o2)o1	.	.	.	.	.	.
CC(C)CNS(=O)(=O)c1ccc(CCC(=O)Nc2ccc3c(c2)OCO3)cc1	.	.	.	.	.	.
CCCCNS(=O)(=O)c1ccc(NC(=O)Cc2ccc(OC)cc2)cc1	.	.	.	.	.	.

High-throughput results: PubChem BioAssay, NMMLSC
